Results taken from PubChem BioAssay (Tox21).
Results filed as inconclusive are left out. A call without a number means that no potency is given here. Calls of active or inactive are those of the source. The call rests on the fitted dose curve.

target: Acetylcholinesterase (Homo sapiens) (UniProt P22303); experiment: Acetylcholinesterase (AChE) small molecule antagonists: colormetric cell-based qHTS assay (AID 1347395); conditions: SH-SY5Y cells AChE activity, colorimetric (Ellman); series mostly up to 115 µM; further: nearly all actives have a fitted effect of over 30% in size
Method in brief: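 Cells (SH-SY5Y, 2,000 per well) are seeded and left overnight at 37 C. Compound is added for 30 min, then DTNB and acetylthiocholine for a further 90 min at 37 C before absorbance-based thiocholine detection.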

Sequence of Acetylcholinesterase (Homo sapiens) (P22303 whole entry, looked up): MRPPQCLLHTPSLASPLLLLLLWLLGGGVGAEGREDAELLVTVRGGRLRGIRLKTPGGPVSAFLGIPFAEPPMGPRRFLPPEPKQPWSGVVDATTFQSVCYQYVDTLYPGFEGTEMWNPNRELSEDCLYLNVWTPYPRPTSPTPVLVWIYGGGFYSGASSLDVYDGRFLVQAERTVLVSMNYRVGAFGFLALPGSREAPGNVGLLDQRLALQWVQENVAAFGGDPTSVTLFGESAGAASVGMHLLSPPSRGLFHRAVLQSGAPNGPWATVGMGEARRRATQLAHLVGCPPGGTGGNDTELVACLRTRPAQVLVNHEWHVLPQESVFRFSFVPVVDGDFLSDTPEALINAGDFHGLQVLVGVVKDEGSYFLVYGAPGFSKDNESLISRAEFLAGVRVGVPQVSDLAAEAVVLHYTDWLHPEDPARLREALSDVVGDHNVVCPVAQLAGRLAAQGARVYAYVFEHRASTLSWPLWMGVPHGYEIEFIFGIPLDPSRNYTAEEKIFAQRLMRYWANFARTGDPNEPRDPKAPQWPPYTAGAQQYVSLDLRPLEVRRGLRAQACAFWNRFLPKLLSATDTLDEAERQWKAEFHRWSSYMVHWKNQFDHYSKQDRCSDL

| Compound | Potency |
| --- | --- |
| CC[C@H](c1ccc(O)cc1)[C@@H](CC)c1ccc(O)cc1 | inactive |
| COc1cc(C(=S)N2CCOCC2)cc(OC)c1OC | inactive |
| C/C(CC(C)C)=N\O | inactive |
| CC(C)N=C(N)/N=C(\N)Nc1ccc(Cl)cc1 | inactive |
| C/C(=C1\CCOC(=O)S1)N(C=O)Cc1cnc(C)nc1N | inactive |
| Cc1c(O)cccc1O | inactive |
| O=C1c2ccccc2C(=O)c2cc(S(=O)(=O)O)ccc21 | inactive |
| O=C(O)P(=O)(O)O | inactive |
| CC(C)[C@H]1CC[C@@H](C)CC1=O | inactive |
| O=CNNC=O | inactive |
| c1ccc(CCc2ccccc2)cc1 | inactive |
| OCCCCC(O)CO (stereo not given) | inactive |
| CCCC(C)C(=O)O (stereo not given) | inactive |
| CC(=O)Nc1ccc(C)c(Cl)c1 | inactive |
| CCCCCCCCCCCCOCCOCCOCCOCCOCCOCCOCCOCCOCCO | inactive |
| CN1C(=O)CC(c2ccccc2)C1=O (stereo not given) | inactive |
| Cc1cccc(C)c1NC(=O)CN1CCN(CCCC(c2ccc(F)cc2)c2ccc(F)cc2)CC1 | inactive |
| Cc1cc(C(C)(C)C)c(O)c(C(C)(C)C)c1 | inactive |
| CCCCCCCCCCCCS | inactive |
| COC(=O)CC(=O)OC | inactive |

| Compound | Potency |
| --- | --- |
| CC(C=O)Cc1ccc(C(C)C)cc1 (stereo not given) | inactive |
| Cn1cnc2c(=O)[nH]c(N)nc21 | inactive |
| O=C(Cl)c1ccc(C(=O)Cl)cc1 | inactive |
| CC#C[C@]1(O)CC[C@H]2[C@@H]3CCC4=CC(=O)CCC4=C3[C@@H](c3ccc(N(C)C)cc3)C[C@@]21C | inactive |
| F[B-](F)(F)F | inactive |
| Cc1c[nH]c2ccccc12 | inactive |
| CC(=O)OCCN(CCOC(C)=O)c1ccc(N=Nc2ccc([N+](=O)[O-])cc2C#N)cc1 | inactive |
| Cc1cnccn1 | inactive |
| c1ccc(Oc2ccccc2)cc1 | inactive |
| CC1=C(O)C(=O)OC1C (stereo not given) | inactive |
| CCCCCCCCCCCCC | inactive |
| C=C(C)C(=O)O[C@H]1C[C@@H]2CC[C@@]1(C)C2(C)C | inactive |
| CCN1CN(CC)CN(CC)C1 | inactive |
| CC(=O)OC/C=C(C)/C=C/C=C(C)/C=C/C1=C(C)CCCC1(C)C | inactive |
| CCCCS | inactive |
| CC1(N)CCC(C(C)(C)N)CC1 (stereo not given) | inactive |
| Cc1ccccc1OCC1CO1 (stereo not given) | inactive |
| Cc1cc(SC2=C(O)C[C@@](CCc3ccc(N)cc3)(C(C)C)OC2=O)c(C(C)(C)C)cc1CO | inactive |
| CCCCCCCCCCCCCCCC(=O)O | inactive |
| COC(=O)N/N=C/c1c[n+]([O-])c2ccccc2[n+]1[O-] | inactive |

target: Acetylcholinesterase (Homo sapiens) (UniProt P22303); experiment: Acetylcholinesterase (AChE) small molecule antagonists: enzyme-based qHTS assay (AID 1347397); conditions: Potency: AChE enzyme activity inhibition; outcome: AChE enzyme activity inhibition; series mostly up to 115 µM; further: nearly all actives have a fitted effect of over 55% in size
Method in brief: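 In this quantitative HTS, compounds from the Tox21 10K collection were preincubated 30 min at ambient temperature with recombinant human AChE dispensed at 50 mU/mL. Hydrolysis of acetylthiocholine was then followed for 10 min by DTNB colour development.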

| Compound | Potency |
| --- | --- |
| CC[C@H](c1ccc(O)cc1)[C@@H](CC)c1ccc(O)cc1 | inactive |
| COc1cc(C(=S)N2CCOCC2)cc(OC)c1OC | inactive |
| C/C(CC(C)C)=N\O | inactive |
| CC(C)N=C(N)/N=C(\N)Nc1ccc(Cl)cc1 | inactive |
| C/C(=C1\CCOC(=O)S1)N(C=O)Cc1cnc(C)nc1N | inactive |
| Cc1c(O)cccc1O | inactive |
| O=C1c2ccccc2C(=O)c2cc(S(=O)(=O)O)ccc21 | inactive |
| O=C(O)P(=O)(O)O | inactive |
| CC(C)[C@H]1CC[C@@H](C)CC1=O | inactive |
| O=CNNC=O | inactive |
| c1ccc(CCc2ccccc2)cc1 | inactive |
| OCCCCC(O)CO (stereo not given) | inactive |
| CCCC(C)C(=O)O (stereo not given) | inactive |
| CC(=O)Nc1ccc(C)c(Cl)c1 | inactive |
| CCCCCCCCCCCCOCCOCCOCCOCCOCCOCCOCCOCCOCCO | inactive |
| CN1C(=O)CC(c2ccccc2)C1=O (stereo not given) | inactive |
| Cc1cccc(C)c1NC(=O)CN1CCN(CCCC(c2ccc(F)cc2)c2ccc(F)cc2)CC1 | inactive |
| Cc1cc(C(C)(C)C)c(O)c(C(C)(C)C)c1 | inactive |
| CCCCCCCCCCCCS | inactive |
| COC(=O)CC(=O)OC | inactive |

| Compound | Potency |
| --- | --- |
| CC(C=O)Cc1ccc(C(C)C)cc1 (stereo not given) | inactive |
| Cn1cnc2c(=O)[nH]c(N)nc21 | inactive |
| O=C(Cl)c1ccc(C(=O)Cl)cc1 | inactive |
| CC#C[C@]1(O)CC[C@H]2[C@@H]3CCC4=CC(=O)CCC4=C3[C@@H](c3ccc(N(C)C)cc3)C[C@@]21C | inactive |
| F[B-](F)(F)F | inactive |
| Cc1c[nH]c2ccccc12 | inactive |
| CC(=O)OCCN(CCOC(C)=O)c1ccc(N=Nc2ccc([N+](=O)[O-])cc2C#N)cc1 | inactive |
| Cc1cnccn1 | inactive |
| c1ccc(Oc2ccccc2)cc1 | inactive |
| CC1=C(O)C(=O)OC1C (stereo not given) | inactive |
| CCCCCCCCCCCCC | inactive |
| C=C(C)C(=O)O[C@H]1C[C@@H]2CC[C@@]1(C)C2(C)C | inactive |
| CCN1CN(CC)CN(CC)C1 | inactive |
| CC(=O)OC/C=C(C)/C=C/C=C(C)/C=C/C1=C(C)CCCC1(C)C | inactive |
| CCCCS | inactive |
| CC1(N)CCC(C(C)(C)N)CC1 (stereo not given) | inactive |
| Cc1ccccc1OCC1CO1 (stereo not given) | inactive |
| Cc1cc(SC2=C(O)C[C@@](CCc3ccc(N)cc3)(C(C)C)OC2=O)c(C(C)(C)C)cc1CO | inactive |
| CCCCCCCCCCCCCCCC(=O)O | inactive |
| COC(=O)N/N=C/c1c[n+]([O-])c2ccccc2[n+]1[O-] | inactive |
